From PubChem
Only some compounds are listed: those with a hit (about 4.3% of all), similar ones and a draw of the others.
SW480 rerep: A quantitative high throughput screen for small molecules that induce DNA re-replication in SW480 colon adenocarcinoma cells. Potency, µM (highest dose often 46.1 µM), for inactives: at the top dose re-replication activation, hits mostly activators. hit rate 1.8% among 340,000. SW480 DNA re-replication, Hoechst DNA content imaging, 48 h; also: potency is read from the fitted curve at half-maximal effect; % of control where 0% means no effect; nearly all actives have a fitted effect of over 55% in size
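Compounds, transferred as 23 nL by pin tool, were incubated with cells for 48 hr; DNA content per nucleus was then quantified by Hoechst staining and fluorescence plate imaging.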
MCF10A rereplic: A quantitative high throughput screen for small molecules that induce DNA re-replication in MCF 10a normal breast cells. AID 624296, 2012. hit rate 2.9% among 350,000. Potency, µM (top dose mostly 46.1 µM), without a hit: at the top dose activity, positive = re-replication, most hits filed as activators. MCF 10A DNA re-replication, Hoechst nuclear intensity, 48 h; also: potency is read from the fitted curve at half-maximal effect; % of control where 0% means no effect; nearly all actives have a fitted effect of over 50% in size
Giardia kill: Small Molecules that selectively kill Giardia lamblia: qHTS | activity change, % at 7.66 µM, hits read low | Giardia lamblia trophozoite viability | hit rate 0.15% among 340,000; in the data active = activity change below about -80%; inconclusive = between about -30% and that limit;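 also: parasites exposed to compound for two days anaerobically before the ATP read; % is scaled to controls: 0 for no effect and ±100 for the full control effect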
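Trophozoites 100 cells/well + cpd; 48 hrs, 37 deg C, anaerobic. ATPLite 1-Step added, 15-30 min RT, luminescence read (ATP-based viability).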
uPA surface inh: qHTS for Inhibitors of Cell Surface uPA Generation. Potency, µM (doses to about 38.3 µM), without a hit: top-dose activity change, negative = inhibition, usual class: inhibitors. hit rate 0.31% among 330,000. cell surface uPA generation assay, qHTS; active = well fitted inhibition curve with a large enough effect; inconclusive = small, poorly fitted or top-dose-only effect; inactive = no such curve, though single readings can be large or run the other way; tested in mouse RAW 264.7 cells; also: potency is read from the fitted curve at half-maximal effect; % is scaled to controls: 0 for no effect and ±100 for the full control effect; nearly all actives have a fitted effect of over 55% in size
Active calls of the source: *; ? = inconclusive; . = not tested or not shown; ! = a repeat was not active; [ ] = dose if it differs, or a comment. Unless noted, calls follow the shape of the dose curve; as a rule, active = well fitted activation curve with a large enough effect; inconclusive = small, poorly fitted or top-dose-only effect; inactive = no such curve, though single readings can be large or run the other way.

SMILES | SW480 rerep | MCF10A rereplic | Giardia kill | uPA surface inh
CC(C)c1ccc(/C=C/C(=O)Nc2ccc(CN3CCOCC3)cc2)cc1 | ? | 13µM* | -3 | -1%
O=C(NNC(=O)c1cc(-c2ccncc2)nc2ccccc12)c1ccccc1O | -31% | ? | ? | 1%
CCC1CCC(N2CCN(c3cccc(OC)c3)CC2)CC1 (centres undefined) | -54% | 5.2µM* | -17 | -2%
Cc1ccccc1SCC(=O)NNC(=O)c1ccccc1O | 13µM* | -8% | 19 | -8%
CC(=O)c1ccc(-c2ccc(C(=O)Nc3nc(-c4ccccn4)cs3)o2)cc1 | ? | 16µM* | -29 | ?
CCCCCOc1ccc(NC(=O)C(=O)NCC2CCCN2CC)cc1 (centres undefined) | 6% | 15µM* | 5 | 4%
O=C(Nc1cc(-c2ccccc2)nn1-c1c(Cl)cccc1Cl)c1ccc(F)cc1 | 1%[9.22 µM] | 15µM* | -5 | ?
Cn1ncc([N+](=O)[O-])c1C(=O)Nc1ccc(Cl)cc1 | -11% | ? | 2 | -29%
COCc1ccc(C(=O)N2CCCC(CCC(=O)NCc3ccccc3F)C2)o1 (centres undefined) | 12µM* | 13µM* | -8 | -10%
CNc1oc(-c2ccccc2Cl)nc1P(=O)(c1ccccc1)c1ccccc1 | -3% | 19% | -3 | -8%
COc1ccc(-c2cc3nc(-c4ccccc4)cc(N4CCC(O)CC4)n3n2)cc1 | -8% | 18% | 5 | 17%
C=CC[C@H](CC(=O)N(CCO)Cc1ccccc1)C(=O)N[C@@H](COC(=O)[C@@H](CC=C)Cc1ccc(F)cc1)Cc1c[nH]c2ccccc12 | 21µM* | 18µM* | 3 | ?
Cc1ccc2sc(N3CCN(C(=O)c4ccc([N+](=O)[O-])o4)CC3)nc2c1C | 2% | ? | -29 | -5%
CN(Cc1ccccc1)C(=O)c1cccc(NC(=O)Cc2ccc(NC(=O)C3CCN(C(=O)CCc4ccccc4)CC3)cc2)c1 | 4% | 0% | -4 | ?
CCn1ccnc1CNC(=O)CC1C(=O)NCCN1Cc1ccc(OC)cc1OC (centres undefined) | -18% | 1% | -1 | 2%
CN1CCN(C(=S)SCC(=O)Nc2nc(-c3ccccc3)c(-c3ccccc3)o2)CC1 | -108% | 12µM* | -4 | -2%
CCOc1ccc(-n2nc3c(=O)n(CCN4CCCCC4)nc(C)c3c2C)cc1 | 23µM* | 0% | 8 | -5%
CCOC(=O)C(C)Oc1cccc2c(=O)n(CC(=O)NCc3ccc4c(c3)OCO4)ccc12 (centres undefined) | 4.1µM* | 6.5µM* | 1 | ?
COc1cc(NC(=O)CN2C(=O)NC(CC(C)C)C2=O)cc(OC)c1OC (centres undefined) | -8% | 2% | 33 | -6%
COc1ccc(OCCSc2nnc3sc4ccccc4n23)cc1 | ? | 6.5µM* | -13 | -13%
C=CCn1c(=NC(=O)c2cc(Cl)sc2Cl)sc2cc(S(N)(=O)=O)ccc21 | 4% | 21µM* | 6 | 20%
Nc1ncnc2c1ncn2COC(CO)CO | . | . | -2 | .
O=C(Cn1ncc2c3ccccc3n(Cc3ccccc3F)c2c1=O)NCC1CCCO1 (centres undefined) | -7% | 6% | 18 | -2%
C1CC(=NN=C2CCSCC2)CCS1 | -5% | -6% | -2 | 3%
c1ccc(-c2nc(-c3nccc4ccccc34)oc2-c2ccccc2)cc1 | 7.3µM* | ? | -11 | 7%
SMILES | SW480 rerep | MCF10A rereplic | Giardia kill | uPA surface inh
CCCNc1nc(C)cc(-c2cc(-c3ccccc3)on2)n1 | -34% | 61% | -9 | -2%
Cc1ccc(-c2cc(C(=O)O)c3sc(N4CCCCC4)nc3n2)cc1 | -6% | 0% | -29 | -3%
CCn1nc(-c2ccccc2C)nc2c(=O)n(C)c(=O)nc1-2 | . | . | -93* | .
Cc1cccc(OCCNC(=O)c2cncc(Br)c2)c1 | 0.92µM* | -3% | 45 | 10%
CCOCc1c(C(=O)NCc2ccccc2CN2CCCC2)oc2ccccc12 | ? | ? | 7 | 14%
O/N=C(\Cn1ccnc1)c1ccccc1 | -64%[1.84 µM] | -25% | 9 | 0%
Cc1ccc(C(=O)NCCNc2nc3cc(C)c(C)cc3cc2C)cc1 | 8.2µM* | 8.2µM* | 6 | 2%
COCCn1c(SCC(=O)NCCCN2CCCC2=O)nc2sc3c(c2c1=O)CCCC3 | -1% | 5% | -1 | -3%
Cc1cccc2cc(CN(Cc3ccco3)C(=O)c3cccs3)c(=O)[nH]c12 | -1% | 5% | 5 | -7%
CSc1nc2ccccc2cc1/C=C(\C#N)c1cccc(Cl)c1 | ? | 8.2µM* | 3 | -16%
CC(/C=N/n1c(C2CCCCC2)n[nH]c1=S)=C\c1ccccc1 | ? | 21µM* | 3 | 1%
N/C(=N\OC(=O)N1CCOCC1)c1ccc(Br)cc1 | ? | ? | -26 | 10µM*
Cc1cccc(C(=O)O/N=C(\N)Cc2ccc([N+](=O)[O-])cc2)c1 | -3%[9.22 µM] | 19% | -9 | -5%
COc1ccc(CCn2c3c(c(=O)[nH]c2=S)CN(Cc2ccccc2)CN3)cc1OC | . | . | 4 | .
O=c1cc(-c2ccc3c(c2)OCO3)oc2ccccc12 | 3% | 28% | -23 | 1%
O=C(C[C@@H]1C/C=C/CC[C@@H](Cc2ccc(F)cc2)C(=O)O[C@H](c2ccccc2)CNC1=O)NCCO | -3% | ? | -9 | -2%
Cc1nn(CC(=O)NCc2ccc(Cl)cc2)c(C)c1[N+](=O)[O-] | ? | 1% | 5 | 1%
CC1(C)CC(=O)C=C(Nc2ccc(Cl)c(Br)c2)C1 | ? | ? | -22 | -8%
Cc1cc(C)c2ccc(N)nc2c1O | ? | ? | -4 | -11%
ClCC1=Nc2ccccc2Cc2ccccc21 | 4% | 11% | -23 | 1%
CCOC(=O)c1cccc(N)c1 | -7% | -1% | . | .
O=[N+]([O-])c1ccc(-c2nc(C(Cl)Cl)c3ccccc3n2)cc1 | ? | ? | -91* | -17%
N#C/C(=C(/O)c1ccc([N+](=O)[O-])s1)c1nc2ccccc2[nH]1 | ? | -5% | ? | -25%
O=C(Nc1cccc(/C=C/c2ccccn2)c1)c1ccc(-n2cncn2)c([N+](=O)[O-])c1 | 2% | ? | 3 | -10%
CN1CCC(=NNC(=O)c2cc(-c3ccc(Cl)cc3)n[nH]2)CC1 | -52% | 18µM* | -11 | 1%
Cc1cccc(NNC(=O)C(=O)NNc2cccc(C)c2)c1 | -7% | 6.5µM* | 4 | ?
O[C@@H]1CO[C@H]2[C@@H]1OC[C@@H]2O | -6% | -3% | . | .
COc1cc(S(=O)(=O)N2CCN(Cc3ccccc3)CC2)ccc1Br | ? | 10µM* | -13 | 2%
